Screens: PubChem, The Scripps Research Institute Molecular Screening Center
AHR activator: activates the human aryl hydrocarbon receptor | 320,000 tested, 2.5% active | activation, % at 5 µM | P35869 | AHR-responsive luciferase reporter cells, luminescence; in the data active = activation above about 47%;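 note: 0% = vehicle wells and 100% = reference agonist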
ssDAF12 agonist: activators of S. stercoralis DAF-12 nuclear receptor | HEK293 ssDAF-12/GRIP1 lit1-tk-luc reporter, luminescence; % of 3 µM dafachronic acid response | activation, % at 6.8 µM | 370,000 tested, 1% active | AID 652126;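 active = activation above the mean over all tested compounds plus 3 SD, cut at about 0.9% in these data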;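 note: 0% = DMSO-only wells and 100% = 3 µM delta7-dafachronic acid wells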
hcDAF-12 act: activates DAF-12 receptor from parasite H. contortus | 370,000 tested, 1.4% active | AID 652067 | HEK293 hcDAF-12 lit1-tk-luc reporter, luminescence; 0% DMSO, 100% Δ7-dafachronic acid | activation, % at 6.8 µM;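 active = activation above the mean of all tested compounds plus 3 SD, cut at about 5.5% in these data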;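 note: 100% = response to 3 µM Δ7-dafachronic acid high control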
DAX1 inh-1: inhibitors of human orphan nuclear receptor DAX1 (NR0B1). 340,000 tested, 0.99% active. P51843. HEK293 Gal4-DAX1 luciferase reporter, luminescence. inhibition, % at 6.75 µM;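 active = inhibition above the mean over all tested compounds plus 3 SD, cut at about 4.2% in these data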;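 note: 0% = DAX1-transfected cells with DMSO and 100% = empty-vector control cells with DMSO; inhibition shows as a rise in luminescence from relieved DAX1 repression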
Target sequence (P51843 207-470 limits assumed): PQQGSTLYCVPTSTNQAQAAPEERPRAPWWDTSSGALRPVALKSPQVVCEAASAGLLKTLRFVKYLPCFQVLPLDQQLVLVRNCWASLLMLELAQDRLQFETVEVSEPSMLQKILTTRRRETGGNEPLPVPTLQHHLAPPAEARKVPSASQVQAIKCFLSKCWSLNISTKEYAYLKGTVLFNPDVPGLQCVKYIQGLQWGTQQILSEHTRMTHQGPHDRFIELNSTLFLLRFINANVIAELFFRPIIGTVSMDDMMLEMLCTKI
DAX1 inh-2: blocks DAX1 repression of SF-1 activated StAR promoter; AID 652010; HEK293T StAR-luciferase reporter, SF-1/DAX-1 repression relief; inhibition, % at 6.8 µM; 370,000 tested, 1.1% active;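 active = inhibition above the mean over all tested compounds plus 3 SD, cut at about 3.6% in these data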;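 note: 0% = DAX-1 cells with DMSO and 100% = cells lacking DAX-1 with DMSO; higher inhibition means more luminescence from relief of DAX-1 repression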
hgDAF12 agonist: agonists of H. glycines DAF-12 nuclear receptor; HEK293 GAL4-hgDAF12 UAS-luciferase reporter, agonist luminescence; normalized to butyrate control; activation, % at 6.8 µM; 370,000 tested, 1.8% active; AID 687014;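 active = activation above a cutoff set at the mean of all screened compounds plus 3 SD, cut at about 10% in these data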;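 note: 0% = DMSO wells and 100% = sodium butyrate wells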
* marks the source's active call; other numbers are inactive results; / = not tested or not shown. In the library only some 5.7% were active in any assay of this set; here they are far more common.

SMILES | AHR activator | ssDAF12 agonist | hcDAF-12 act | DAX1 inh-1 | DAX1 inh-2 | hgDAF12 agonist
Cc1c(OCc2nn[nH]n2)ccc2c(-c3ccccc3)cc(=O)oc12 | 6 | -1 | -1 | 3 | 0 | -2
Nc1c(C(=O)CSc2nc3ccccc3o2)c(=O)[nH]c(=O)n1C1CC1 | 2 | -1 | -2 | -2 | 4.4* | -6
CC(Oc1ccccc1)C(=O)Nc1nc(-c2ccncc2)cs1 (configuration not stated) | 47* | -1 | -1 | 0 | -1 | -2
CCOC(=O)c1cnc2c(C)c(Cl)ccc2c1NCCCN1CCOCC1 | -2 | -2 | -1 | 1 | -1 | 1
C[C@@H]1ON(C)[C@H]2C[C@H]3c4cc(-c5ccc(F)cc5)ccc4CCN3C[C@@H]12 | / | 0.9* | -1 | / | -1 | 2
COCCNc1nc(-c2ccccc2F)c2sc(-c3ccccc3)cc2n1 | / | -1 | -2 | / | -2 | -1
COc1ccc(NC(=O)c2ccc3nc[nH]c3c2)c(OC)c1 | 14 | -1 | 1 | 1 | 0 | -1
CO/N=C(\C(=O)O)c1csc(NN=C(C)C)n1 | 3 | -1 | -1 | -1 | 0 | 0
CCN(CC)C(=O)CSc1nc2c(c(-c3cccnc3)c1C#N)CCCC2 | 67* | -2 | -2 | 0 | -1 | -1
Cc1ccc(/C=N/NC(=O)c2c[nH]c3ccccc23)o1 | 72* | / | / | -1 | / | /
Cc1c(C(=O)NC(C)c2ccc(-n3ccnc3)cc2)cccc1[N+](=O)[O-] (configuration not stated) | 61* | -1 | 2 | 0 | 1 | 2
O=C(NCCc1ccccc1)c1cnc2sccn2c1=O | 8 | 0 | 3 | 2 | 3 | 11*
Cc1ccc(C)c(C(=O)NC(C)c2ccc(-n3ccnc3)cc2)c1 (configuration not stated) | 78* | -1 | 0 | 1 | 0 | -1
COC(=O)c1ccccc1NC(=O)c1cccc(NC(=O)C(C)C)c1 | -5 | -2 | -2 | -1 | 0 | -4
O=C(NCCc1ccccc1Cl)[C@@H]1CCCN1C(=O)[C@H](Cc1cccnc1)NC(=O)N1CCOCC1 | / | 0 | 2 | / | -1 | -3
CCCN(CCC)CCCNC(=O)c1cc2c(=O)n(CC)c3ccccc3c2s1 | 4 | -1 | 1 | 7.3* | 2 | 0
COc1cc(/C=C/C(=O)c2c(O)cc(C)oc2=O)cc(OC)c1O | 6 | 0 | -1 | 1 | 0 | -1
Cc1ccc(N2C(=O)c3ccccc3NC2c2ccccc2O)cc1 (configuration not stated) | 10 | 0 | 3 | 0 | 0 | 11*
O=C(CSc1nnc(SCc2ccccc2Cl)s1)N/N=C/c1c[nH]c2ccccc12 | 11 | 0 | 6.4* | -1 | 0 | 0
Cc1c(NC(=O)CN2C(=O)NC3(CCC(C)CC3)C2=O)c(=O)n(-c2ccccc2)n1C (configuration not stated) | 0 | -2 | -1 | -1 | 0 | 1
O=C(COc1cccc2cccnc12)N/N=C1\SCC(=O)N1Cc1ccccc1 | 52* | -1 | -1 | 1 | -1 | 0
OC(c1ccccc1)(c1ccccc1)C1CCN(CCCNc2cccc(OC(F)(F)F)c2)CC1 | / | 1 | -2 | / | 0 | 0
CCOC(=O)C1=NNC(C(=O)O)C1c1ccccc1 (configuration not stated) | / | 0 | 6.0* | 0 | -1 | 10*
Cc1ccc(/C=C/C(=O)c2ccc(C)cc2)cc1 | -7 | -1 | -1 | -1 | 0 | 3
CC(NC(=O)c1ccco1)C(=O)OC(C)C(=O)NCc1ccccc1 (configuration not stated) | 0 | -1 | -1 | 0 | 0 | -3
SMILES | AHR activator | ssDAF12 agonist | hcDAF-12 act | DAX1 inh-1 | DAX1 inh-2 | hgDAF12 agonist
CCCCCNc1nc(NCCCO)c(C#N)c2c1CN(C)CC2 | 58* | -2 | -2 | 0 | 0 | -3
O=C(/C=C/c1ccc2c(c1)OCO2)c1ccc(F)cc1 | 22 | -1 | 1 | 1 | 0 | 5
CCc1nc(C)ccc1OCC(=O)N1CCc2c([nH]c3ccccc23)C1c1ccccn1 (configuration not stated) | 9 | -1 | 0 | -1 | -1 | -2
CCOc1ccc(C2CC(c3cccc(OC)c3)Nc3nc(N)nn32)cc1 (configuration not stated) | 7 | -1 | -1 | 4.7* | 2 | 0
Nc1ccc(-c2nc3ccc(N)cc3o2)cc1 | 18 | -2 | -1 | 4 | 2 | 12*
c1cncc(CNc2nc(N3CCOCC3)nc(N3CCOCC3)n2)c1 | 6 | -1 | 0 | -1 | 0 | 0
CC(=O)NS(=O)(=O)c1ccc(NS(=O)(=O)c2ccc3ccccc3c2)cc1 | 1 | -1 | 0 | 4.7* | 0 | 0
C=CCn1c(SCc2ccccc2)nc2scc(-c3ccc(C)o3)c2c1=O | -2 | 0 | 0 | -1 | 2 | -1
